Results from PubChem BioAssay (Tox21).
Records with an inconclusive call do not appear. Active and inactive are the calls of the source. Calls follow the shape of the dose curve; as a rule, active = well fitted cell-killing curve with a large enough effect in the repeat runs; inconclusive = weak or mixed curves, or effect the other way; inactive = flat fitted curve, though single readings scatter.

Experiment: cAMP Responsive Elements (CRE) small molecule antagonists, cell-based qHTS assay: qHTS cell viability counter screen (AID 2060913); also: nearly all actives have a fitted effect of over 40% in size
Conditions: CRE-bla HEK293T viability, CellTiter-Glo luminescence, 5 h; series mostly up to 92.4 µM; viability change, negative = cytotoxic: at the top concentration
How it was run: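 Viability of NKH477-stimulated (0.25 uM final) CRE-bla HEK293T cells is measured by CellTiter-Glo luminescence following 3 hrs compound exposure at 37 C.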
% is scaled to controls: 0 for no effect and ±100 for the full control effect.

Structure (SMILES)	viability change, negative = cytotoxic	Potency
CN(C)c1ccc(/C=C/c2ccc([N+](=O)[O-])cc2)cc1	10.9% [at 8.39 µM] (inactive)	–
O=C(O[C@@H](C(=O)O)[C@@H](OC(=O)c1ccccc1)C(=O)O)c1ccccc1	-6.74% (inactive)	–
CCCCCCCCCCO	–	inactive
CC(=O)Oc1ccc2c(c1)CC[C@@H]1[C@@H]2CC[C@]2(C)[C@@H](O)CC[C@@H]12	-0.458% [at 42.5 µM] (inactive)	–
c1ccncc1	–	inactive
Cc1ccc(Br)cc1	4.8% (inactive)	–
OC1(c2ccccc2)CCNCC1	-0.442% [at 42.5 µM] (inactive)	–
O=C(N[C@@H](Cc1ccccc1)[C@@H](O)C(=O)N1C[C@@H](O)[C@@H](O)C1)c1cc2cc(Cl)ccc2[nH]1	0.337% (inactive)	–
CN(C)c1cc(NC(=O)CNC(C)(C)C)c(O)c2c1C[C@H]1C[C@H]3[C@H](N(C)C)C(=O)C(C(N)=O)=C(O)[C@@]3(O)C(=O)C1=C2O	-0.308% [at 42.5 µM] (inactive)	–
CC(C)[C@@H]1CC[C@@H](C)CC1=O	–	inactive
O=Nc1ccc(O)cc1	–	inactive
CCOC(=O)c1ccc(O)cc1	–	inactive
CCCCOCCOC(=O)CCCCCCCCC(=O)OCCOCCCC	0.95% (inactive)	–
COc1cc(NS(=O)(=O)c2ccc(N)cc2)nc(OC)n1	-0.272% [at 42.5 µM] (inactive)	–
O=C(CCS)OCC(COC(=O)CCS)(COC(=O)CCS)COC(=O)CCS	-1.57% (inactive)	–
Cn1cnc2c1c(=O)[nH]c(=O)n2C	–	inactive
C1CCC2=NCCCN2CC1	7.19% (inactive)	–
CCN(CCC#N)c1ccc(N=Nc2ccc([N+](=O)[O-])cc2)cc1	13.6% (inactive)	–
Cc1c(Cl)cccc1[N+](=O)[O-]	0.128% (inactive)	–
CC1CC(C)C(=O)C1=O (stereo unspecified)	-0.555% (inactive)	–
CC1=CC(=C(c2ccc(N)cc2)c2ccc(N)cc2)C=CC1=N	-2.05% [at 8.39 µM] (inactive)	–
